Pf Dd2 growth: inhibitors of Plasmodium falciparum Dd2 growth | P. falciparum Dd2 growth, SYBR Green, 72 h | Potency, µM (series often up to 28.9 µM), usual class: inhibitors | actives 4.3% (n = 120,000) | AID 1347417; active = well fitted inhibition curve with a large enough effect; also: nearly all actives have a fitted effect of over 65% in size
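Readout: SYBR Green fluorescence, 485 nm excitation, 535 nm emission, after ~16 h lysis at 37C. Before that, Dd2-infected red cells (2.5% hematocrit) grew 72 h with compound, 29 uM top final concentration.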
Each line names hits and unclear results; the compound was inactive in the other large screens. The entries come from a sample that favours hits as a whole.

O=C(c1ccccc1)N1CCOCC12CCN(Cc1ccc3[nH]ccc3c1)CC2	none
O=C(O)CCCC(=O)N1Cc2ccccc2CC2(CCCCN2CCc2ccccc2)C1 (stereo not drawn)	none
CCc1ccc(Nc2nc(-c3ccccc3F)no2)cc1	none
CC(=O)C1=C(c2ccc(Br)cc2)N(C(C)=O)n2c(nnc2C2CCCCC2)S1	Pf Dd2 growth 1.41µM
O=C(NC1CCCC1)c1ccc2c(c1)N(S(=O)(=O)c1ccccc1)CC2	none
COc1ccccc1CNC(=O)c1cnn(-c2ccc(F)cc2F)c1C1CCN(C(=O)OC(C)(C)C)CC1	Pf Dd2 growth 10µM
CC(C)(C)CC(=O)N1CCCC(C(=O)Nc2cccc(-c3ccc(F)cc3)c2)C1 (stereo not drawn)	none
CC(C)CC1=NS(=O)(=O)c2cc(NC(=O)C3CC3)ccc2N1c1ccccc1	Pf Dd2 growth 2µM
CC1CCC(NC(=O)C2CCN(C(=O)c3ncn4c3COC(c3ccc(Cl)cc3)C4)CC2)CC1 (stereo not drawn)	none
Cc1noc(-c2cn(C3CCN(C(=O)COc4ccccc4)C3)nn2)n1 (stereo not drawn)	none
CCc1nc2c(c(-c3ccc(OC)cc3)n1)CCN(Cc1cccc(NC(C)=O)c1)CC2	Pf Dd2 growth 13µM
O=C(NCCc1ccccc1)N(C1CCOCC1)C1CCN(Cc2cccnc2)CC1	none
NC(=O)[C@@H]1C[C@H](Oc2cccnc2)CN1S(=O)(=O)c1ccccc1	none
CCCN(CC1CC1)C(=O)C1CCCCC(=O)N1Cc1cccc(OC)c1 (stereo not drawn)	none
COCc1cc(C[C@H]2CNCC[C@H]2CC(=O)NCc2ccccc2OC)no1	none
COC(=O)[C@H](Cc1ccc(OC)cc1)NC(=O)[C@H]1CN(S(=O)(=O)c2ccccc2)CCN1C(=O)NC1CCCCC1	Pf Dd2 growth 11µM
COc1ccc(CC(=O)NC2CCc3nnc(C)n3CC2)cc1Cl (stereo not drawn)	none
c1cncc(-c2ccnc(NCCCN3CCCc4ccccc43)n2)c1	Pf Dd2 growth 11µM
O=C1NCc2ccccc2CC12CCN(Cc1ccsc1)C2 (stereo not drawn)	none
CCC1Oc2ccc(NC(=O)Cc3ccc(F)cc3)cc2CN(Cc2cccc(OC)c2)C1=O (stereo not drawn)	Pf Dd2 growth 3.98µM
O=C(NCC1(COc2cnccn2)C[C@@H](O)[C@@H](O)C1)C1CC1 (stereo partly drawn)	none
CCCOc1ccc(C2C(=O)N(C3CCCCC3)CC(=O)N2C2CCCCC2)cc1OC (stereo not drawn)	none
NC1CCCN(Cc2ccccc2F)C1 (stereo not drawn)	none
Cn1cc(CN2C[C@H](C(=O)Nc3cccc(F)c3)C[C@H]2c2cccc(C(F)(F)F)c2)cn1	none
COc1ccc(-c2ccc(NS(=O)(=O)c3cccc(C)c3)cc2)nn1	none
O=C(NC1CCN(Cc2ccccc2)CC1)c1ccc(Cn2c(=O)c3ccccc3n(Cc3ccccc3)c2=O)cc1	none
CCO[C@H]1CN(C(=O)Cc2nc(C)sc2C)C[C@@H]1O	none
CC(C)NC(=O)N(C1CCOCC1)C1CN(S(=O)(=O)c2cn(C)cn2)C1	none
COc1ccc([N+](=O)[O-])cc1NC(c1nnc(-c2ccccc2)o1)c1ccccc1F (stereo not drawn)	Pf Dd2 growth 13µM
O=C(C1CCCCC1)N1CCC2(CC(c3cccnc3)=NO2)C1 (stereo not drawn)	none
CN1C(=O)C2(CCN(C(=O)CCc3ccccc3)C2)c2ccccc21 (stereo not drawn)	none
OC[C@@H]1CN(C2CCSCC2)C[C@H]1c1nc(-c2cccnc2)no1	none
COc1cc(F)ccc1-c1cnc2n[nH]c(-c3ccc4c(c3)OCO4)c2n1	none
CCOCCn1c(=O)[nH]c2cc(C(=O)NCc3sc(C)nc3C)ccc21	none
CCn1c(=O)c2cc(C(=O)Nc3cc(OC)c(OC)c(OC)c3)sc2c2ccccc21	none
OC1CCN(c2cc(C3CC(Nc4ncnc5sccc45)C3)ncn2)C1 (stereo not drawn)	none
COC[C@@H]1CN(C(=O)c2ccccc2OC)C[C@H]1c1ccccn1	none
COc1cccc(CC(=O)N2CCCn3nc(C)c(-c4ccnn4C(C)C)c32)c1	none
O=C(O)C[C@@H]1CCN(C(=O)NC2CCCCC2)C[C@@H]1CCN1C[C@@H]2C[C@H](C1)c1cccc(=O)n1C2	none
COc1ccc2[nH]c3c(c2c1)CCNC31CCN(C(=O)c2ccc(C)s2)CC1	none
O=C(c1ccco1)N1CCC(c2noc(COCC3CC3)n2)CC1	none
COCC1CN(C(C)=O)CC12CCN(Cc1ccccc1C(F)(F)F)CC2 (stereo not drawn)	none
NC(=O)[C@@H](Cc1c[nH]c2ccccc12)NC(=O)[C@@H]1CN(C(=O)Nc2ccccc2)CCN1C(=O)c1cccs1	none
Cc1nc(C(=O)N2CCOc3c(O)cc(-c4cccc(Cl)c4)cc3C2)c(C)o1	none
CC(C)NC(=O)N(C1CC1)C1CCOC2(CCN(C(=O)C3CCCC3)CC2)C1 (stereo not drawn)	none
COc1ccccc1CNS(=O)(=O)c1cc(Br)cc2c1N(C(=O)C1CC1)CC2	none
COc1ccc2cc1Nc1ccc(cc1)C[C@H](NCc1cccc(O)c1)C(=O)N(C)[C@@H](C(=O)Nc1ccccc1)C2	Pf Dd2 growth 4.47µM
CC(C)=CCN1CCCC2(Cc3ccccc3CNC2=O)C1 (stereo not drawn)	Pf Dd2 growth 10µM
Cc1cccc(NC(=O)CSc2nc(-c3cccc(C)c3)nc3c2Cc2c(CO)cnc(C)c2O3)c1	Pf Dd2 growth 8.91µM
COc1ccc(CN2CC[C@H]3COC(=O)N3c3cc(C)ccc3C2)cc1	none
Cc1cccc(-c2nc(CN3C(=O)CN=C(c4ccccc4)c4ccccc43)c(C)o2)c1	none
Cc1c(-c2ccc(Cl)cc2)c(=O)oc2c(CN3CCN(C)CC3)c(O)ccc12	Pf Dd2 growth 10µM
COc1cc(NC(=O)Cn2nc3c(cc2=O)CCCCC3)cc(OC)c1OC	none
CCn1ncc(N2CCCC(CC(=O)NCCC3=CCCCC3)C2)cc1=O (stereo not drawn)	none
O=C(COc1ccc(F)cc1F)N1CCCC(Cc2nc3ccccc3[nH]2)C1 (stereo not drawn)	none
COc1cc(OC)c(OC)cc1CN1CCC(C)(c2noc(C3CCOCC3)n2)CC1	none
CNC(=O)N1CCCC(Cn2cnc3cccnc32)C1 (stereo not drawn)	none
O=C(NCc1ccnc2[nH]ccc12)C1CCCC1	none
Cc1noc(C)c1S(=O)(=O)N1CCCC(CO)CCNC(=O)CC1 (stereo not drawn)	none
Cc1noc(C)c1-c1cc2cc(C(C)C)oc2c(NCCN2CCOCC2)n1	Pf Dd2 growth 10µM
Cc1ccc(C2Cn3nnc(C(=O)N4CCN(C(=O)c5ccsc5)CC4)c3CO2)cc1 (stereo not drawn)	none
C=Cc1ccc(CSc2nc(-c3ccccc3Cl)nc3c2Cc2c(CO)cnc(C)c2O3)cc1	Pf Dd2 growth 6.3µM
COc1cccc(CNC(=O)Cn2ccn3nc4c(c3c2=O)CCCC4)c1	none
O=C(NCCC1=CCCCC1)c1ccc2c(c1)N(Cc1ccccc1F)C(=O)c1ccccc1S2=O (stereo not drawn)	Pf Dd2 growth 13µM
O=C(C1CCCCC1)N1C[C@@H](CO)[C@H](c2ccncc2)C1	none
Cc1ccc(F)cc1CC(=O)N1C[C@@H](CN2CCOCC2)[C@@H](CO)C1	none
O=C1CCN(C(=O)CCc2ccccc2)CCCOCCN1	none
O=C(NCc1nnc2cc(-c3nc(C4CC4)no3)ccn12)C1CCCCC1	none
CCN1c2cc(C(=O)Nc3ccc(N(C)C)cc3)ccc2C(=O)N2CCCCCC21 (stereo not drawn)	none
COCCn1c(=O)[nH]c2cc(C(=O)NCc3ccccc3Cl)ccc2c1=O	none
CC(C)CNC(=O)CC1COCCN1C(=O)c1ccc2c(=O)n(C)cnc2c1 (stereo not drawn)	none
CN(C)c1cccc(C(=O)NCCC2CCN(C(=O)Nc3cc(F)cc(F)c3)CC2)c1	none
O=c1c2nc(N3CCC(c4ccccc4)CC3)ccc2ncn1C1CC1	none
COC(=O)[C@@H](Cc1cccnc1)NC(=O)[C@H]1CN(C(=O)c2cccnc2)CCN1S(=O)(=O)c1ccccc1	none

Screening data (PubChem)
